Results on 25 compounds are retold here after PubChem BioAssay (Tox21).

Each structure is given as a SMILES string. Records with an inconclusive call do not appear. A call without a number means that no potency is given here. Active and inactive are the calls of the source. Calls follow the shape of the full dose curve.
Potency is read from the fitted curve at half-maximal effect.

The assay is described as follows: qHTS assay for small molecule agonists of the p53 signaling pathway (AID 651631). Also: nearly all actives have a fitted effect of over 15% in size. The settings on record: HCT-116 p53RE-bla reporter, beta-lactamase FRET ratio, 16 h; series mostly up to 73.3 µM. The method, boiled down:
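p53RE-bla HCT-116 cells; compounds 16 h, 37 °C; LiveBLAzer B/G FRET substrate 2 h RT; fluorescence intensity read-out, qHTS format.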
Background: In qHTS, concentration-response curves come from the screen itself.
Take `C=C(C)C(=O)OCCC(F)(F)C(F)(F)C(F)(F)C(F)(F)C(F)(F)C(F)(F)F`: the Potency entry is “inactive”.

As for `CC1CCc2nccnc21` (stereo not given), the Potency entry is “inactive”.

Regarding `O=C(C(=O)c1ccco1)c1ccco1`, the Potency result was “inactive”.

Turning to `CC1C(C)(C)C2=C(C(=O)CCC2)C1(C)C` (stereo not given), the Potency entry was “inactive”.

As for `Cc1cccc2sc(N)nc12`, the Potency result is “inactive”.

Take `O=c1[nH][nH]c(=O)c2cc([N+](=O)[O-])ccc12`: the Potency result was “inactive”.

For the compound `CCCCCCOC(=O)CCCCC`, the Potency entry is “inactive”.

Consider `O=NN(CCCl)C(=O)NCCCl`, for which the Potency was 1.19 µM (active).

On to `O=S(=O)(O)CO`, for which the Potency entry was “inactive”.

On to `CC(C)(O)c1coc(S(=O)(=O)NC(=O)Nc2c3c(cc4c2CCC4)CCC3)c1`, for which the Potency result was “inactive”.

`Nc1ccn([C@H]2CS[C@@H](CO)O2)c(=O)n1`: the Potency result is “inactive”.

As for `Nc1ccc(S(=O)(=O)NCc2ccccc2)cc1`, the Potency result was “inactive”.

Turning to `Nc1ccc(N=Nc2ccc(N)cc2)cc1`, the Potency entry is “inactive”.

Regarding `O=c1[nH]c2cc(C(F)(F)F)c(N3CCOCC3)cc2n(CP(=O)(O)O)c1=O`, the Potency entry was “inactive”.

`CC(O)Cn1cnc2c1c(=O)n(C)c(=O)n2C` (stereo not given): the Potency result was “inactive”.

`CCN(CC)CCOC(=O)C(c1ccccc1)c1ccccc1`: the Potency result was “inactive”.

As to `O=C(O)CN1C(=O)c2cccc3cccc(c23)C1=O`, the Potency result was “inactive”.

In the case of `CC(C)COC(=O)COc1cc(Cl)c(Cl)cc1Cl`, the Potency result is “inactive”.

Regarding `C[C@H](CS)C(=O)N1CCC[C@H]1C(=O)O`, the Potency entry is “inactive”.

Turning to `CCCCCCC(CO)CCCC` (stereo not given), the Potency entry is “inactive”.

Take `CC(=O)OC(C)C[N+](C)(C)C` (stereo not given): the Potency result is “inactive”.

On to `CN=C(N)NC(=O)Nc1c(C)cccc1C`, for which the Potency result was “inactive”.

Consider `CSSc1ccoc1C`, for which the Potency result is “inactive”.

For the compound `CCCCCCCC(=O)OCCCCCC`, the Potency entry is “inactive”.

Consider `CC(C)(C)S`, for which the Potency result was “inactive”.
